Hits are enriched below; roughly 3.2% of the tested compounds scored in any of these assays.
esBAF inh: Bmi1 luciferase reporter increase in mESCs, primary screen, esBAF inhibitor project, mouse ES cells, Bmi1 luciferase knock-in, single point. reporter increase, % at 12.5 µM. 24 h; 100% = twice the neutral-well signal. AID 602393, 2012. hit rate 2% among 350,000; in the data active = activation above about 40%; inconclusive = no clear call, values can overlap the other calls;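 also: 0% = median of the plate's neutral control wells and 100% = double that signal; a rise in the Bmi1 reporter signal indicates esBAF inhibition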
dFosB activator: activators of delta FosB homodimer, primary screen, biochemical, fluorescence polarization, TAMRA-CDK5 oligo, single point. purified delta FosB; percent of positive-control signal above neutral wells. activation, % at 25 µM. hit rate 0.99% among 340,000;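 active = mean activation above about 17%, with every replicate also reaching it, limit read from the data, passing the limit was not always enough; inconclusive = only one of the two conditions met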
Target sequence (P13346 whole entry, looked up): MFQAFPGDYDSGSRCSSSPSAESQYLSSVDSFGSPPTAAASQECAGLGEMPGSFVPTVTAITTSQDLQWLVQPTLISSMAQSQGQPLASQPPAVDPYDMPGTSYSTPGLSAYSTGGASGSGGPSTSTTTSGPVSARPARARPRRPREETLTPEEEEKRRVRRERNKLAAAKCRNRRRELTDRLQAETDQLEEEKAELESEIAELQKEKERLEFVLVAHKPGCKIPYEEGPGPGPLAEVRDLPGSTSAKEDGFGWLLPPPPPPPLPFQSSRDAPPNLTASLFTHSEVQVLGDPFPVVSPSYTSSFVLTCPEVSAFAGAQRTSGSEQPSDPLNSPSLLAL
Dyrk1A ADPGlo: rat Dyrk1A kinase inhibitors, primary screen, biochemical, single point, plate reader; Dual specificity tyrosine-phosphorylation-regulated kinase 1A (Rattus norvegicus), Q63470; ADP-Glo luminescence, NFATc1 peptide; hit rate 0.43% among 310,000; inhibition, % at 12.5 µM; in the data active = inhibition above about 50%;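 also: plate controls were vehicle with enzyme for no effect and no enzyme for full effect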
CDK5 inh: inhibitors of human CDK5/p35 kinase, primary screen, biochemical, single concentration; Recombinant CDK5/p35, ADP-Glo luminescence, 60 min; AID 488839, 2010; hit rate 0.01% among 330,000; inhibition, % at 10 µM;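 active = highest replicate inhibition of at least 50% and at least 75% of replicates reaching 50%; inconclusive = only one of the two criteria met; inactive = both criteria failed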;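 also: plate controls were DMSO neutral control for no effect and GW8510 at 10 µM for full effect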
SMARCA2 act: SMARCA2 (BRM) function activators, primary screen, cell-based, luminescence, high throughput. MG213 cells, MMTV-luciferase reporter, dexamethasone, overnight. activation, % at 9.1 µM. hit rate 1% among 370,000. AID 652017, 2013; in the data active = activation above about 7.8%;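 also: 0% = vehicle wells and 100% = reference activator wells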
Rtt109 HAT inh: inhibitors of C. albicans Rtt109/Vps75 HAT, primary screen, biochemical, ThioGlo CoA-SH fluorescence, plate reader | purified Rtt109/Vps75, 4 h | inhibition, % at 34.9 µM | hit rate 0.16% among 330,000 | AID 540336, 2011;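 active = inhibition of at least 50% in every replicate; inconclusive = best replicate reaches 50% inhibition but some replicates fall short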
Ring1 derepress: Ring1 mRNA increase in mouse ESCs, confirmation, esBAF inhibitor project, cell-based, mouse ESC, RT-qPCR, cherry-pick; fold change at 33 µM; mouse ESC E14, Ring1 mRNA RT-qPCR fold change; 550 tested, under 10 active; shares compounds with esBAF inh;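 active = Ring1 gene expression raised more than 2-fold over untreated cells in both replicates at either tested dose; inconclusive = only one replicate above 2-fold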;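 also: Ring1 transcript normalised to actin housekeeping signal by TaqMan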
Fgf4 repress: Fgf4 mRNA decrease in mouse ESCs, confirmation, esBAF inhibitor project, cell-based, mouse ESC, RT-qPCR, cherry-pick; Fgf4 expression fold change at 33 µM; AID 743177, 2013; mouse ESC E14, Fgf4 mRNA qPCR fold change; hits give low values; shares compounds with esBAF inh; hit rate 4% among 550;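 active = Fgf4 expression under 0.8 fold of control in both repeat measurements at one or both tested doses; inconclusive = under 0.8 fold in just a single repeat measurement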;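 also: Fgf4 transcript normalised to actin in duplex TaqMan qPCR; cells exposed to compound for 24 h before lysis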
esBAF Bmi1 qPCR: esBAF inhibition via Bmi1 de-repression, confirmation, cell-based, RT-qPCR, mouse ESC, single point, cherry-pick; mouse ESE14 ES cells, Bmi1 mRNA qPCR fold; hits give high values; fold change at 33 µM; 550 tested, under 10 active; AID 743180, 2013; shares compounds with esBAF inh;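 active = Bmi1 expression fold change above 6 at either tested concentration, seen in replicate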;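 also: higher fold means more Bmi1 de-repression and stronger esBAF inhibition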
A549 cytotox: A549 cell cytotoxicity, cytotoxicity control, plate reader, single point, cherry-pick; cell viability change % (negative = cytotoxic), % at 25 µM, hits read low; AID 743188, 2013; shares compounds with esBAF inh; 550 tested, under 10 active; call rule not given here
HepG2 cytotox SP: HepG2 cell cytotoxicity, cytotoxicity control, plate reader, single point, cherry-pick; activity change, negative = inhibition, % at 25 µM; shares compounds with esBAF inh; hit rate 4% among 550; hits give low values; in the data active = activity change below about -50%
HEK293 tox SP: HEK293 cell cytotoxicity, cytotoxicity control, plate reader, single point, cherry-pick. activity change, negative = inhibition, % at 25 µM, hits read low. shares compounds with esBAF inh. hit rate 3% among 550; in the data active = activity change below about -38%, passing the limit was not always enough
Active calls of the source: *; u = inconclusive; x = no result given.

SMILES | esBAF inh | dFosB activator | Dyrk1A ADPGlo | CDK5 inh | SMARCA2 act | Rtt109 HAT inh | Ring1 derepress | Fgf4 repress | esBAF Bmi1 qPCR | A549 cytotox | HepG2 cytotox SP | HEK293 tox SP
CCNC(=O)C[C@@H]1CC[C@@H]2[C@@H](COc3ccc(NC(=O)Nc4cccc(C)c4)cc3C(=O)N2C)O1 | -3 | x | x | x | x | x | x | x | x | x | x | x
CN(C)C(=O)C[C@@H]1C[C@H]2c3cc(NC(=O)NC4CCCCC4)ccc3O[C@H]2[C@@H](CO)O1 | -8 | x | x | x | x | x | x | x | x | x | x | x
Cc1noc(C)c1NC(=O)Nc1cccc2c1O[C@H](CN(C)C(=O)Nc1ccc(F)cc1)[C@@H](C)CN([C@@H](C)CO)C2=O | 0 | x | x | x | x | x | x | x | x | x | x | x
O=C(CNC(=O)c1ccccc1F)Nc1ccc2c(c1)OCO2 | 62* | -11 | x | 1 | 4 | 4 | 1.1 | 0.88 | 1.5 | -15 | -9 | -13
NC(=O)c1ccc(CSc2nc3ccccc3s2)cc1 | 54* | -9 | 4 | 1 | 2 | 4 | 1.4 | 0.87 | 1.7 | -8 | 6 | -12
O=C(NC1Cc2ccccc2C1)[C@@H]1[C@@H](CO)[C@@H]2Cn3c(cccc3=O)[C@H]1N2Cc1ccccc1F | -1 | x | x | x | x | x | x | x | x | x | x | x
COc1cc(C(O)c2nc(-c3ccc4ccccc4c3)cs2)ccc1F (centres undefined) | 21 | x | x | x | -3 | x | x | x | x | x | x | x
Cc1ccc(NC(=O)C2CCN(S(=O)(=O)c3ccc(Cl)c(C(F)(F)F)c3)CC2)nc1 | 14 | -8 | -5 | 0 | -3 | 2 | x | x | x | x | x | x
Cc1cc2oc(=O)cc(CN(C)Cc3ccccc3F)c2cc1Cl | 64* | -7 | -5 | 0 | -1 | 2 | 1.3 | 0.65* | 1.5 | 3 | -1 | -2
CCc1ccc(OCC(=O)NNC(=O)CNC(=O)c2ccc(Br)o2)cc1 | -2 | -1 | x | -1 | 0 | 0 | x | x | x | x | x | x
Cc1cc(/C=C(\C#N)C(=O)O)c(C)n1-c1ccc(Br)cc1 | -1 | -2 | -4 | -1 | -1 | 8 | x | x | x | x | x | x
O=C(CN1CCOCC1)N[C@H]1CC[C@@H](CCNS(=O)(=O)c2ccccc2F)O[C@@H]1CO | 6 | x | x | x | x | x | x | x | x | x | x | x
CC(C)c1ccc(CNc2ncccn2)cc1 | 55* | -4 | 5 | -1 | 4 | 1 | 1.2 | 0.83 | 1.7 | -7 | -16 | -11
CCCOc1ccc(C2c3c(oc4cc(C)c(C)cc4c3=O)C(=O)N2CCCN(C)C)cc1OCC (centres undefined) | 5 | 15 | 13 | -1 | -1 | 4 | x | x | x | x | x | x
CCc1nnc(NC(=O)c2ccc3c(=O)n4c(nc3c2)CCC4)s1 | 59* | x | x | x | 2 | x | 0.91 | 0.94 | 1.4 | -6 | -41 | -16
Cc1ccc2c3c([nH]c2c1C)-c1nonc1CC3 | 55* | 5 | -10 | 0 | -2 | 5 | 1.2 | u | 1.8 | -3 | -34 | -24
CC(=O)Nc1ccc2c(c1)Cc1c(F)cccc1-2 | 83* | -4 | 0 | 1 | 8 | 0 | 1.1 | u | 1.5 | 7 | 60 | 3
